# Data from publication PMC7862700, “An all-to-all approach to the identification of sequence-specific readers for epigenetic DNA modifications on cytosine”.
# Columns and labels:
# Assay in all cases: DAPPL (digital affinity profiling via proximity ligation, sequencing); 10 mM Tris-HCl pH 7.5, 50 mM NaCl, 1 mM DTT, 4% glycerol, room temperature, 30 min; GST-TFs on glutathione beads, 16-mer random dsDNA library, 0.1% formaldehyde crosslink after washing; high values mean tight binding
# Settings in all cases: protein: recombinant; tags: N-terminal GST; dsDNA, one strand shown
# ERG = biological target: T1, ERG (Homo sapiens, UniProt P11308 1-479)
# T1 sequence: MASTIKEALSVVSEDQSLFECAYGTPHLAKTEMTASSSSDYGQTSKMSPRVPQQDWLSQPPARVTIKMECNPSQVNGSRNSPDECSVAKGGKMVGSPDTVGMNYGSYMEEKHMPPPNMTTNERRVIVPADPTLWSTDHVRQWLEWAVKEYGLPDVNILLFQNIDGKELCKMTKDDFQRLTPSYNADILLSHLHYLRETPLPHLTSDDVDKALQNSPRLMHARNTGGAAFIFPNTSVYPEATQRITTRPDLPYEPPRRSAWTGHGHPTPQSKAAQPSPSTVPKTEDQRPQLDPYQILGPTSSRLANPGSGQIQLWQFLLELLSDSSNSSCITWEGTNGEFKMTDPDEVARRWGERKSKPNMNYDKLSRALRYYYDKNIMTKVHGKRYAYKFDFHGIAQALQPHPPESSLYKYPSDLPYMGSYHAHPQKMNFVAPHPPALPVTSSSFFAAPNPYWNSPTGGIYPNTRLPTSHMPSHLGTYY
# How it was run: (§1)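 Human transcription factors were made in yeast as GST fusions, captured on glutathione beads and barcoded with DNA. With a tag-only sample included, the pool was incubated with 200 nmole of a random double-stranded 16-mer DNA library in Tris/NaCl/DTT/glycerol buffer at room temperature for 30 min, then crosslinked with 0.1% formaldehyde after washing, ligated by proximity, amplified and sequenced. For binding signal, each hexamer's read frequency for a factor is divided by its frequency for the tag-only sample.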
# EHF = biological target: T2, EHF (Homo sapiens, UniProt Q9NZC4 1-300)
# T2 sequence: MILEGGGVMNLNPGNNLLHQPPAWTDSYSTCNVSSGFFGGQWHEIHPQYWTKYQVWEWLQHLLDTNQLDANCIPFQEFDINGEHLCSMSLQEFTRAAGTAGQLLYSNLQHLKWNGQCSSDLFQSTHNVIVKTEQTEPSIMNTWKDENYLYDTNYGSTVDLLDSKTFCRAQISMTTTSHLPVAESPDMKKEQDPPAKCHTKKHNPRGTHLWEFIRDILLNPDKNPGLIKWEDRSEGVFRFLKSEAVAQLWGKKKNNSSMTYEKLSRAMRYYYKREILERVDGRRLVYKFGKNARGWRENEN
# How it was run: as §1
# SPIC = biological target: T3, SPIC (Homo sapiens, UniProt Q8N5J4 1-248)
# T3 sequence: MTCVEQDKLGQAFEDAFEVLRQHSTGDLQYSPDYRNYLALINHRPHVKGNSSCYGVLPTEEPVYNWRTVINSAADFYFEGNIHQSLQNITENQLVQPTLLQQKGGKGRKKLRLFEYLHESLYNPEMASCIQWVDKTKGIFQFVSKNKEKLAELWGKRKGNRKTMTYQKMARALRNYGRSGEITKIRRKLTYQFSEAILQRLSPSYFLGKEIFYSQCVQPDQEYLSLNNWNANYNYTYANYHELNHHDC
# How it was run: as §1
# ELK4 = biological target: T4, ELK4 (Homo sapiens, UniProt P28324-2 1-405)
# T4 sequence: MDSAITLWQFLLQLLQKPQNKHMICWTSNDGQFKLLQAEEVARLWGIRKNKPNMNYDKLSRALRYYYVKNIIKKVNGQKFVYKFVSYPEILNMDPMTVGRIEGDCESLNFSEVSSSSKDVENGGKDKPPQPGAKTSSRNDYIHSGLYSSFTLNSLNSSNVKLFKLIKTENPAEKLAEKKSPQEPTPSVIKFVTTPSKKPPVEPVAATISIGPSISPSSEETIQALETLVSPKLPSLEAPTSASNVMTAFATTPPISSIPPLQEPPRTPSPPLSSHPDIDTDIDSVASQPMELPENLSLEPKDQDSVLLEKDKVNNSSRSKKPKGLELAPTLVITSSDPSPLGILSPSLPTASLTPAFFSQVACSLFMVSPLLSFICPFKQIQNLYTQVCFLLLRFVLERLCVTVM
# How it was run: as §1
# ETV2 = biological target: T5, ETV2 (Homo sapiens, UniProt O00321 1-342)
# T5 sequence: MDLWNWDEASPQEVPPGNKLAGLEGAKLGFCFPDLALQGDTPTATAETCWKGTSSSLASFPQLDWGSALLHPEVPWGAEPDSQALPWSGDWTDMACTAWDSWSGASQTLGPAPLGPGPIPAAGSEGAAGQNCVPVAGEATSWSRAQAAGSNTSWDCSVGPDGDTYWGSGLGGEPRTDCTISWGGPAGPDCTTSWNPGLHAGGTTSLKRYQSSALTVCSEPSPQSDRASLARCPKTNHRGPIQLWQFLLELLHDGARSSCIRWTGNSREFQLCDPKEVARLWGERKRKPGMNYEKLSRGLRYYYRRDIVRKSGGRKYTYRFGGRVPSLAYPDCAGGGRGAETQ
# How it was run: as §1
# ELF3 = biological target: T6, ELF3 (Homo sapiens, UniProt P78545 1-371)
# T6 sequence: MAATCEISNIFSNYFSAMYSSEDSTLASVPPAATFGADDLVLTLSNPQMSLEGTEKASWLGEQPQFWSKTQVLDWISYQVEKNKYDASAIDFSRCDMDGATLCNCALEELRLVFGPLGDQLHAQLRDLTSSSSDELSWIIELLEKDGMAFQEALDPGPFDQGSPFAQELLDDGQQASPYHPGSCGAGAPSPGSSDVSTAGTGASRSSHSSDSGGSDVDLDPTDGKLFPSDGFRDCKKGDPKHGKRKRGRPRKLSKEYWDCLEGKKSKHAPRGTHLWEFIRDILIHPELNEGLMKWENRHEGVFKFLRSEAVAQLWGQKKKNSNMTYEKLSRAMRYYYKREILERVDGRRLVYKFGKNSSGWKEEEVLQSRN
# How it was run: as §1
# ETV1 = ETV1 (Homo sapiens, UniProt P50549 1-477)
# ETV1, sequence (P50549 whole entry): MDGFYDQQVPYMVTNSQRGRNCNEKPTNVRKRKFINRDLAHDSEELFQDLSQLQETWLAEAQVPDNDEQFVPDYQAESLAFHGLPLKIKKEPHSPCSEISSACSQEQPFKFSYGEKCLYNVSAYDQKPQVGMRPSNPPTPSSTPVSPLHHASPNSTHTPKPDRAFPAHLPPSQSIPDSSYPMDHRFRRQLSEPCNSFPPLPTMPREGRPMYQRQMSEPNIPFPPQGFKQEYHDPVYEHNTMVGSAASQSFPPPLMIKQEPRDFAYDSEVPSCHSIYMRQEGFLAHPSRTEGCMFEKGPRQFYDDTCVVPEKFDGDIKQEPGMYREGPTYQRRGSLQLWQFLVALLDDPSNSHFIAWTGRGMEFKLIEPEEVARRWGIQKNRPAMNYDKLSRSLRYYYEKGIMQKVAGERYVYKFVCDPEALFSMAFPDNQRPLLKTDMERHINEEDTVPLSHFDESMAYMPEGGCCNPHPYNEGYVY
# How it was run: as §1
# ETV3L = biological target: T7, ETV3L (Homo sapiens, UniProt Q6ZN32 1-361)
# T7 sequence: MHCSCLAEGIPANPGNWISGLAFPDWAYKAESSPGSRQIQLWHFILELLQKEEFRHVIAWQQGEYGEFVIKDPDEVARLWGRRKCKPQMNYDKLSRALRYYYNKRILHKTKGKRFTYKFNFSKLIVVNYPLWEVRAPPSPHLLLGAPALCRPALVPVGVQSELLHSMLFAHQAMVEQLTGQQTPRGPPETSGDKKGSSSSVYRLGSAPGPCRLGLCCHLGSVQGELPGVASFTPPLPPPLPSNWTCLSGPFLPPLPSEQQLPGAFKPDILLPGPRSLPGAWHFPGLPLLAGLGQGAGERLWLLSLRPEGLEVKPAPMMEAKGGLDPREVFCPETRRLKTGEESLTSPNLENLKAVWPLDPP
# How it was run: as §1
# SPDEF = biological target: T8, SPDEF (Homo sapiens, UniProt O95238 1-335)
# T8 sequence: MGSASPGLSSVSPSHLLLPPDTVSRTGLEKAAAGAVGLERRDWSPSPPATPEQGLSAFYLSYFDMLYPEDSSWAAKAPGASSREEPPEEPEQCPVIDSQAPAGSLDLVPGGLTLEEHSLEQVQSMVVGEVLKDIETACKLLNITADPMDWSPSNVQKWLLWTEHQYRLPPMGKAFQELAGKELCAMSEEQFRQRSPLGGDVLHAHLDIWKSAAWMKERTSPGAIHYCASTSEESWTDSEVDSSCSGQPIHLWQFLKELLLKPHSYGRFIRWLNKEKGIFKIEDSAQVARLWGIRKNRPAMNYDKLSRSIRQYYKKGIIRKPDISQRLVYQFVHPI
# How it was run: as §1
# ETV3 = biological target: T9, ETV3 (Homo sapiens, UniProt P41162-2 1-143)
# T9 sequence: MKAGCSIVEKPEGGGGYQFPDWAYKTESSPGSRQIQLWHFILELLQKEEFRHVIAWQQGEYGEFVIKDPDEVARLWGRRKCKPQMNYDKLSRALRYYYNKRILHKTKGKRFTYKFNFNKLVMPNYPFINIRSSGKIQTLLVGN
# How it was run: as §1
# ERF = biological target: T10, ERF (Homo sapiens, UniProt P50548 1-548)
# T10 sequence: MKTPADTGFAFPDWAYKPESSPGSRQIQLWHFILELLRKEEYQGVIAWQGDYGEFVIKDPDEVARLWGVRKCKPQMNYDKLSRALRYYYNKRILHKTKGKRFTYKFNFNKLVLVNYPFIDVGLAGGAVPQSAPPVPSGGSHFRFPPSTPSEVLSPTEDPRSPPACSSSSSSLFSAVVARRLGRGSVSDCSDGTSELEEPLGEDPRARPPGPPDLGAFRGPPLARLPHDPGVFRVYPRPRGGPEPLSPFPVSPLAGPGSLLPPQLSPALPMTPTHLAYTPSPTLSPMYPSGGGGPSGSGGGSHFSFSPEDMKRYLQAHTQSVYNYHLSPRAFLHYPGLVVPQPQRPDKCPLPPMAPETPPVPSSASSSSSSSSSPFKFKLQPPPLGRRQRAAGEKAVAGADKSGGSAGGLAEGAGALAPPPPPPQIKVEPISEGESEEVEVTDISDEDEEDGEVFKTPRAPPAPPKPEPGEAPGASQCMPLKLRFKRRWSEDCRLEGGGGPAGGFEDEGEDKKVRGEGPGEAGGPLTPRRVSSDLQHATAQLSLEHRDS
# How it was run: as §1
# GABPA = biological target: T11, GABPA (Homo sapiens, UniProt Q06546 1-454)
# T11 sequence: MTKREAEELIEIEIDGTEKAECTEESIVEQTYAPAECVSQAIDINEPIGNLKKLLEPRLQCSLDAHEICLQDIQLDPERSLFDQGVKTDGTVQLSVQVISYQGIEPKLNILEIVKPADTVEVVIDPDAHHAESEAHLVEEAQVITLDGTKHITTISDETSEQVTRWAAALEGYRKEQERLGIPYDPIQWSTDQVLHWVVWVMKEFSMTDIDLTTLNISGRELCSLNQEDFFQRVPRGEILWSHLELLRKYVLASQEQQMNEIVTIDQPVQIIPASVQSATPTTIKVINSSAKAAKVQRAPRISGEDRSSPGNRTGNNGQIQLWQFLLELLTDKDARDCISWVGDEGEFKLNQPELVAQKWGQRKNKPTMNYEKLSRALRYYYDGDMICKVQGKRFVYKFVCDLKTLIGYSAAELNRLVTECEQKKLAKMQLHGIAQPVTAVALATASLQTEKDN
# How it was run: as §1
# ETS2 = biological target: T12, ETS2 (Homo sapiens, UniProt P15036 1-469)
# T12 sequence: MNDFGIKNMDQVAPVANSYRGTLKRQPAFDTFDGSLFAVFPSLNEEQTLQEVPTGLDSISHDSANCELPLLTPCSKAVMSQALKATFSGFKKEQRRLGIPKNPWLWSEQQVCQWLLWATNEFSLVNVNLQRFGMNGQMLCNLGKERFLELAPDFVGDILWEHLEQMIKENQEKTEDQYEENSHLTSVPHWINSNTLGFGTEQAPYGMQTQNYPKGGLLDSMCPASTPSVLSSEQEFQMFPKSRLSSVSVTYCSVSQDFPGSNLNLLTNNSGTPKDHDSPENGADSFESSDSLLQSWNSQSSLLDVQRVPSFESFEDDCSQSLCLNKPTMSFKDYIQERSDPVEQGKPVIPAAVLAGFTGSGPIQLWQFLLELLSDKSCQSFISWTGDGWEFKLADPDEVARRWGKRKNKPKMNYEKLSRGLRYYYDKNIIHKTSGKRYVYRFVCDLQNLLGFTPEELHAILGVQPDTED
# How it was run: as §1
sequence,measurement,setting,value
AGGTCC,binding signal,ERG,"1.02 fold enrichment (6-mer frequency, TF over GST control)"
same,binding signal,EHF,"1.05 fold enrichment (6-mer frequency, TF over GST control)"
same,binding signal,SPIC,"1.2 fold enrichment (6-mer frequency, TF over GST control)"
same,binding signal,ELK4,"1.02 fold enrichment (6-mer frequency, TF over GST control)"
same,binding signal,ETV2,"1.08 fold enrichment (6-mer frequency, TF over GST control)"
same,binding signal,ELF3,"1.07 fold enrichment (6-mer frequency, TF over GST control)"
same,binding signal,ETV1,"1.05 fold enrichment (6-mer frequency, TF over GST control)"
same,binding signal,ETV3L,"1.03 fold enrichment (6-mer frequency, TF over GST control)"
same,binding signal,SPDEF,"1.24 fold enrichment (6-mer frequency, TF over GST control)"
same,binding signal,ETV3,"1.03 fold enrichment (6-mer frequency, TF over GST control)"
AGTTTG,binding signal,SPIC,"1.06 fold enrichment (6-mer frequency, TF over GST control)"
same,binding signal,ELK4,"1.03 fold enrichment (6-mer frequency, TF over GST control)"
same,binding signal,ERF,"1.01 fold enrichment (6-mer frequency, TF over GST control)"
CGTCAT,binding signal,GABPA,"1.03 fold enrichment (6-mer frequency, TF over GST control)"
same,binding signal,ERG,"1.02 fold enrichment (6-mer frequency, TF over GST control)"
same,binding signal,SPIC,"1.05 fold enrichment (6-mer frequency, TF over GST control)"
same,binding signal,ELK4,"1.09 fold enrichment (6-mer frequency, TF over GST control)"
same,binding signal,ETV1,"1.09 fold enrichment (6-mer frequency, TF over GST control)"
same,binding signal,ETS2,"1.03 fold enrichment (6-mer frequency, TF over GST control)"
